Test results reported in PubChem BioAssay (EPA / NIEHS).
Activity calls are given as the source filed them. Rule for the calls: active = hit-call score of the fitted dose curve at least 0.9, where 1 is the maximum; inactive = score below 0.9.

Read-out: Matrix Metallopeptidase 9 (MMP9), MMP9 (gene 4318)
Experiment: BSK_KF3CT_MMP9: BioMAP Diversity Plus: KF3CT Assay for Matrix Metallopeptidase 9 (MMP9) Biomarker Activity (AID 2283074)
Conditions: primary human keratinocytes with fibroblasts; actives raise or lower the signal
Method: BSK_KF3CT is a cell-based, multiplexed-readout assay that uses keratinocytes and foreskin fibroblasts, a human skin primary cell co-culture, with measurements taken at 24 hours after chemical dosing in a 96-well plate.BSK_KF3CT_MMP9 is an assay component measured in the BSK_KF3CT assay. It measures MMP-9 antibody related to regulation of gene expression using ELISA technology.Data from the assay component BSK_KF3CT_MMP9 was analyzed into 1 assay endpoint. This assay endpoint, BSK_KF3CT_MMP9, was analyzed with bidirectional fitting relative to DMSO as the negative control and baseline of activity. Using a type of binding reporter, gain or loss-of-signal activity can be used to understand changes in the signaling as they relate to the gene MMP9. Furthermore, this assay endpoint can be referred to as a primary readout, because this assay has produced multiple assay endpoints where this one serves a signaling function. To generalize the intended target to other relatable targets, this assay endpoint is annotated to the protease intended target family, where the subfamily is matrix metalloproteinase.
The levels of cell surface (or secreted, indicated by the prefix "s") biomarker endpoints were measured by ELISA. Overt cytotoxicity to cells in confluent adherent cultures (all systems other than the BT system) was assessed by measuring total protein levels using sulforhodamine B (SRB) staining in parallel cultures at the time of biomarker measurements, indicated as SRB endpoints. For proliferation assays for adherent cell types, individual cell types are cultured at sub-confluence and relative cell numbers quantified by SRB staining at time points optimized for each system (48 h: 3C and CASM3C systems; 72 h: BT and HDF3CGF systems; 96 h: SAg system). SRB was performed by staining cells with 0.1% SRB after fixation with 10% TCA and reading wells at 560 nm.Viability and proliferation of PBMC (T cells) was quantified by Alamar Blue reduction for the SAg and BT systems. For PBMC viability (referred to as PBMC Cytotoxicity within the assay endpoint names), cells were plated (75,000/well in a 96-well plate) and then chemical samples added for 1 h before addition of activators, SEB and TSST-1 (20 ng/mL final concentration each). Cells were incubated for 90 h. Then, Alamar Blue (20 uL/well) (Invitrogen, Cat DAL1100) was added for 6 h, and the plates were read with a fluorescence microplate reader at 546/580 nm (excitation/emission). For PBMC proliferation, cells were plated and activated as above but incubated for only 16 h prior to addition of Alamar Blue. Plates were read after 6 h.

| SMILES | outcome | AC50 |
| --- | --- | --- |
| O=C(O)C(F)(F)OC(F)(F)C(F)(F)OC(F)(F)F | inactive |  |
| O=[N+]([O-])c1ccccc1 | inactive |  |
| Cc1cccc(N)c1 | inactive |  |
| CCC(C)(C)c1ccc(O)cc1 | inactive |  |
| Cc1ccc([N+](=O)[O-])cc1C | inactive |  |
| O=C(O)C=CC(F)(C(F)(F)F)C(F)(F)F | inactive |  |
| C=CC(=O)OCC(CC)(COC(=O)C=C)COC(=O)C=C |  | 2.34 µM (active) |
| FC(F)(F)C(F)(C(F)(F)F)C(F)(F)C(F)(F)CC1CO1 (stereo not given) | inactive |  |
| CCOC(=O)c1ccccc1C(=O)OCC | inactive |  |
| N#Cc1c(-c2ccc(Cl)cc2)[nH]c(C(F)(F)F)c1Br |  | 3.97 µM (active) |
| c1ccc2c(c1)Nc1ccccc1S2 | inactive |  |
| CC(Cl)(Cl)C(=O)O | inactive |  |
| CCCCc1ccccc1 | inactive |  |
| CCNc1nc(Cl)nc(NC(C)(C)C)n1 | inactive |  |
| c1ccc2c(c1)sc1ccccc12 | inactive |  |
| CCOP(=S)(NC(C)C)Oc1ccccc1C(=O)OC(C)C (stereo not given) | inactive |  |
| Nc1cc2c3c(c1)C(c1ccccc1)=N[C@@H](NC(=O)c1cccnc1)C(=O)N3CC2 | inactive |  |
| COC(=O)C(F)(F)C(F)(F)OC(F)(C(F)(F)F)C(F)(F)OC(F)=C(F)F (stereo not given) | inactive |  |
| Nc1ccc([N+](=O)[O-])cc1Cl | inactive |  |
| CCCCC(CC)COC(=O)c1c(Br)c(Br)c(Br)c(Br)c1C(=O)OCC(CC)CCCC (stereo not given) | inactive |  |

| SMILES | outcome | AC50 |
| --- | --- | --- |
| COP(=O)(O)OC | inactive |  |
| O=C(O)C(F)(OC(F)(F)C(F)(F)C(F)(F)F)C(F)(F)F (stereo not given) | inactive |  |
| CN(C)C(=O)Cl | inactive |  |
| CCOP(=S)(Oc1ccc([N+](=O)[O-])cc1)c1ccccc1 (stereo not given) | inactive |  |
| CC(C)(C)c1ccccc1OP(=O)(Oc1ccccc1)Oc1ccccc1 |  | 8.49 µM (active) |
| CCOc1ccc(C(C)(C)COCc2cccc(Oc3ccccc3)c2)cc1 | inactive |  |
| NC(=O)C(F)(F)C(F)(F)F | inactive |  |
| O=S1(=O)OCC2C(CO1)C1(Cl)C(Cl)=C(Cl)C2(Cl)C1(Cl)Cl (stereo not given) | inactive |  |
| COP(=O)(CCC(=O)NCO)OC | inactive |  |
| Cc1c([N+](=O)[O-])cc2c(c1[N+](=O)[O-])C(C)(C)CC2(C)C | inactive |  |
| ClC(Cl)(Cl)c1ccccc1 | inactive |  |
| CCCCC(CC)COP(=O)(Oc1ccccc1)Oc1ccccc1 (stereo not given) |  | 3.71 µM (active) |
| CCN(CC)c1ccccc1 | inactive |  |
| c1cc2c3c(cccc3c1)CC2 | inactive |  |
| N#Cc1cc([N+](=O)[O-])ccc1N | inactive |  |
| CC(O)C(F)(F)C(F)(F)F (stereo not given) | inactive |  |
| CCOP(=S)(OCC)SCSc1ccc(Cl)cc1 |  | 0.324 µM (active) |
| O=S(=O)(F)C(F)(F)C(F)(F)C(F)(F)C(F)(F)C(F)(F)C(F)(F)C(F)(F)C(F)(F)F | inactive |  |
| CCCN(CCC)c1c([N+](=O)[O-])cc(C(C)C)cc1[N+](=O)[O-] |  | 14.6 µM (active) |
| O=C(O)C(F)(F)OC(F)(F)C(F)(F)OC(F)(F)C(=O)O | inactive |  |
